For test [1], the system named is Wnt5a (protein binding on small-molecule microarray). The test can be described thus: Wnt5a binders on small-molecule microarray, primary screen, biophysical, 635/667 nm fluorescence (AID 1142).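 Also: fluorescence read at 667 nm with signal to noise per printed feature.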 The following applies: 635 nm fluorescence, higher = more signal.
Test [2] in a line: cell viability in Huh7 cells, primary screen, cytotoxicity control for HCV replication inhibitor project, CellTiter-Glo luminescence, basal, 48 h (AID 1143).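 Also: Huh7 hepatoma cells carrying a hepatitis C replication reporter with no stimulus; test concentration not given here.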 The following applies: Huh7 HCV replicon, higher = more signal, called active from +8 up or from −8 down.
Test [3] can be described thus: P. aeruginosa biofilm formation inhibitors, primary screen, PAO1 strain, BacTiter-Glo luminescence, LB-PBS (AID 1144). The note with it: 12 h, higher = more signal.
A short description of test [4]: CREB reporter modulators without forskolin, primary screen, cell-based, PC12, CRE-LacZ reporter, unstimulated (AID 1145). The note with it: no forskolin, luminescence, 4.5 h, higher = more signal, called active from +8 up or from −8 down.
The nature of test [5]: CREB reporter modulators under forskolin, primary screen, cell-based, PC12, CRE-LacZ reporter, forskolin-stimulated (AID 1146).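 Also: PC12 cells with 6xCRE LacZ reporter stimulated by forskolin 10 µM; beta-galactosidase reporter signal reflecting CREB driven transcription.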 The following applies: luminescence, 4.5 h, higher = more signal, called active from +8 up or from −8 down.
Test [6] deals with Streptavidin (Streptomyces avidinii) (UniProt P22629). The test can be described thus: streptavidin binders on small-molecule microarray, primary screen, artefact control for SMM compound annotation, biophysical, 635/667 nm fluorescence (AID 1147).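 Also: signal reflects streptavidin binding to arrayed compounds as a control protein.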 The following applies: streptavidin binding, higher = more signal.
Sequence of Streptavidin (Streptomyces avidinii) (P22629 whole entry, looked up): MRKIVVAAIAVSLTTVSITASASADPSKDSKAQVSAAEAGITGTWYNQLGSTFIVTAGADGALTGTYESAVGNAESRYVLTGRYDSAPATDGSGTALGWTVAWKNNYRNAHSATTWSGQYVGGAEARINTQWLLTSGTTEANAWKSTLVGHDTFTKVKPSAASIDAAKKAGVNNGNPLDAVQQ
Test [7] is described as follows: small-molecule binders of probe aInhba, primary screen, biochemical, small-molecule microarray, 635/667 nm fluorescence (AID 1148).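 Also: score merges 667nm spot fluorescence with signal-to-noise for antibody binding to printed compounds.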 The note with it: higher = more signal.
In test [8] the target is Torsin-1A (Homo sapiens) (UniProt O14656). The test can be described thus: torsin A binders from cell lysate, primary screen, small-molecule microarray, wild-type, 635/667 nm (AID 1149). The note with it: COS7 hTOR1A-WT lysate, 635 nm fluorescence, higher = more signal.
Sequence of Torsin-1A (Homo sapiens) (O14656 whole entry, looked up): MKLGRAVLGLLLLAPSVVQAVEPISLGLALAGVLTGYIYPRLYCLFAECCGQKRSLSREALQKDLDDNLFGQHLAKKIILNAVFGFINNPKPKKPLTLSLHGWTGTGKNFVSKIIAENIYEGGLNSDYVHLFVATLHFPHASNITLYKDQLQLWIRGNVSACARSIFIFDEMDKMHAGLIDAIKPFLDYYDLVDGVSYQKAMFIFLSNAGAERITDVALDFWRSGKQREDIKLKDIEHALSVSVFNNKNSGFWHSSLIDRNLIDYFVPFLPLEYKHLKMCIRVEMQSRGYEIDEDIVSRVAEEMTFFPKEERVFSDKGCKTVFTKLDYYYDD
The target is the same in test [9]. The test can be described thus: small-molecule binders of mutant TOR1A in lysate, primary screen, cell lysate, small-molecule microarray, COS7 lysate, 635/667 nm fluorescence (AID 1150).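 Also: score pools 667 nm emission and signal to noise measuring lysate protein binding.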 The note with it: COS7 hTOR1A mutant lysate, 635 nm fluorescence, higher = more signal.
For test [10], the system named is Sonic hedgehog protein (Shh). The test can be described thus: small-molecule binders of Shh protein, primary screen, biochemical, small-molecule microarray, 635/667 nm fluorescence (AID 1151).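 Also: Shh protein binding to compounds spotted on small-molecule microarray slides; score combines spot fluorescence intensity with signal-to-noise across triplicate slides.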 The following applies: small-molecule microarray binding, 635 nm fluorescence; higher = more signal.
Test [11] can be described thus: E. coli DRC41 culture turbidity changes, primary screen, E. coli filamentation inducer project, strain DRC41, OD650, 48 h (AID 1152).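 Also: E. coli MC1000 strain DRC41 lacking acrAB efflux pump and sulA.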 The following applies: E. coli DRC41 (acrAB sulA), higher = more signal, called active from +8 up or from −8 down.
Test [12] is described as follows: small-molecule binders of probe aLefty1, primary screen, biochemical, small-molecule microarray, 635/667 nm fluorescence (AID 1153).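 Also: score merges spot fluorescence with signal-to-noise ratio from the scanned slide images.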 The following applies: higher = more signal.
A short description of test [13]: PSAC antagonists in infected red cells, primary screen, cell-based, P. falciparum Indochina, OD700, 1 h (AID 1154). The following applies: P. falciparum Indochina infected RBC osmotic lysis, higher = more signal, called active from +8 up or from −8 down.
Test [14] is described as follows: PSAC antagonists in infected red cells, primary screen, cell-based, P. falciparum Indochina, OD700, 2 h (AID 1155).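 Also: lysis reports solute entry through the parasite surface anion channel PSAC; channel blockers reduce lysis of infected cells.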 The note with it: P. falciparum Indochina infected erythrocytes, osmotic lysis OD700; higher = more signal, called active from +8 up or from −8 down.
Test [15] in a line: osmotic lysis modulators in infected erythrocytes, primary screen, PSAC antagonist project, cell-based, P. falciparum Indochina, OD700, 3 h (AID 1156). The note with it: higher = more signal, called active from +8 up or from −8 down.
Test [16] in a line: PSAC antagonists in infected red cells, primary screen, cell-based, P. falciparum Indochina, OD700, 18 h (AID 1157). The note with it: P. falciparum Indochina infected erythrocytes, osmotic lysis OD700, 18 h; higher = more signal, called active from +8 up or from −8 down.
Test [17] can be described thus: modulators of S6 phosphorylation in cells, primary screen, cell-based, A549, cytoblot, luminescence, serum-stimulated (AID 1158).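 Also: serum-stimulated A549 lung adenocarcinoma cells; signal is phosphorylated S6 detected by cytoblot immunostaining with HRP secondary.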 The following applies: A549 phospho-S6 cytoblot, 5 h, higher = more signal.
Test [18] has as its target NADPH oxidase 2 (Homo sapiens) (UniProt P04839). The test can be described thus: NOX2-dependent H2O2 signal modulators, primary screen, NOX inhibitor project, cell-based, HEK293-NOX2, PMA-stimulated, Amplex Red fluorescence (AID 1159). Also: test concentration not given here. The following applies: 45 min, higher = more signal, called active from +8 up or from −8 down.
Test [19] concerns the target NADPH oxidase 4 (Homo sapiens) (UniProt Q9NPH5). The test can be described thus: NOX4-dependent H2O2 signal modulators, primary screen, NOX inhibitor project, cell-based, HEK293-NOX4, tetracycline-induced, Amplex Red fluorescence (AID 1160). The note with it: 45 min, higher = more signal, called active from +8 up or from −8 down.
The target in test [20] is NADPH oxidase 5 (Homo sapiens) (UniProt Q96PH1). The test can be described thus: NOX5-dependent H2O2 signal modulators, primary screen, NOX inhibitor project, cell-based, HEK293-NOX5, Amplex Red fluorescence (AID 1161). The following applies: HEK293-NOX5, ionomycin, 45 min, higher = more signal.
Sequence of NADPH oxidase 5 (Homo sapiens) (Q96PH1 whole entry, looked up): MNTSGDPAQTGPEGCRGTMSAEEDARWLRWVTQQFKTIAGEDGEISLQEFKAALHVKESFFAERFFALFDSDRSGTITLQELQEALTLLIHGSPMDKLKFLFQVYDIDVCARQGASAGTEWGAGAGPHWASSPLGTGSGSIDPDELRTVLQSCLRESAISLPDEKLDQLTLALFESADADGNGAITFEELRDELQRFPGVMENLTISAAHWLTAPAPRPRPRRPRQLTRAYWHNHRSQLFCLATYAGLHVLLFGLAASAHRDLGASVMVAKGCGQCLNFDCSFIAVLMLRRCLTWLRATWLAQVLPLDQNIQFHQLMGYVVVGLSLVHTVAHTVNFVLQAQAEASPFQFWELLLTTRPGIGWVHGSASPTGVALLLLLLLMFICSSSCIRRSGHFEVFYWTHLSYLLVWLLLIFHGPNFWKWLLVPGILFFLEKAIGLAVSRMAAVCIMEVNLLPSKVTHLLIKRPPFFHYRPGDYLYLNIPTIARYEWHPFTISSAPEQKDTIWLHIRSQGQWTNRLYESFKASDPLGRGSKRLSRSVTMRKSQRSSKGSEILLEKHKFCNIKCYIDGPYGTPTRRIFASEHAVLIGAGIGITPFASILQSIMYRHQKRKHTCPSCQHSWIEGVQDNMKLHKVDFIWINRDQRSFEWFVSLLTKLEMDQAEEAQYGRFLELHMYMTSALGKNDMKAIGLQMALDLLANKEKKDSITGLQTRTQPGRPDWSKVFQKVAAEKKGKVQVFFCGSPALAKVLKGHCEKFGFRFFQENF

The structures appear in SMILES notation. Active and inactive are the calls of the source. Unless noted, no rule for the calls is given here.

Sequence of NADPH oxidase 4 (Homo sapiens) (Q9NPH5 whole entry, looked up): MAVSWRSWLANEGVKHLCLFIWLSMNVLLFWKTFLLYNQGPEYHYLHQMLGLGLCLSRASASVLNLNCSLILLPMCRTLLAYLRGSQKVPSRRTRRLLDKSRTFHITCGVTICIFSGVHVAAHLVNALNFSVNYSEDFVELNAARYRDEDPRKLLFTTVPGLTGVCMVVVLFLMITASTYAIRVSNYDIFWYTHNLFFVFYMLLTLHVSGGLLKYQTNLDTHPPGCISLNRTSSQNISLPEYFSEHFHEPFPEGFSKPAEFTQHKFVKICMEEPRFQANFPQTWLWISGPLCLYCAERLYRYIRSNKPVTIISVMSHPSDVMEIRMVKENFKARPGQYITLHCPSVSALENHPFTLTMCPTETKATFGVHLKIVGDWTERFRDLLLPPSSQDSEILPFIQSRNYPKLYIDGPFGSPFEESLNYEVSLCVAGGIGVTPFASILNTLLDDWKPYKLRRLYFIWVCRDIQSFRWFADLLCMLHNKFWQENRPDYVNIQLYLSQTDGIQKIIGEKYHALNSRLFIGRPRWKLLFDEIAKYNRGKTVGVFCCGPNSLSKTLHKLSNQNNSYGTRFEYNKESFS
Sequence of NADPH oxidase 2 (Homo sapiens) (P04839 whole entry, looked up): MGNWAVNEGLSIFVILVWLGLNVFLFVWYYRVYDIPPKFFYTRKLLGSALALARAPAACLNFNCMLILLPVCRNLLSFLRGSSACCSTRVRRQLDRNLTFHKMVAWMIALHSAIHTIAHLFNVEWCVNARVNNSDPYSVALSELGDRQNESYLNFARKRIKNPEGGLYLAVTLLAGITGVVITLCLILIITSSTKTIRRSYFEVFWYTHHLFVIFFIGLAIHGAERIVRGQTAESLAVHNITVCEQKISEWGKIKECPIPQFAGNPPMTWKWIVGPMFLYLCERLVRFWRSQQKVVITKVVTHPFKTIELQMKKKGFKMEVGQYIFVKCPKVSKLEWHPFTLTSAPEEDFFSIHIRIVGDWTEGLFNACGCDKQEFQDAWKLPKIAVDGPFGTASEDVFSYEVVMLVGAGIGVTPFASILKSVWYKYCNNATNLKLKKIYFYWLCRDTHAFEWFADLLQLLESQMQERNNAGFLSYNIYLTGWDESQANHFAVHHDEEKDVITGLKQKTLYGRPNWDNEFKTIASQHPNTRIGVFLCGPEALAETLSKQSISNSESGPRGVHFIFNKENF

Consider `COc1ccc([Si](C)(C)[C@H]2[C@H](CC(=O)N3Cc4ccccc4C[C@H]3CO)O[C@@]3(C(=O)N(Cc4ccc(N5C(=O)c6cccc7cccc5c67)cc4)c4ccccc43)[C@@H]2C)cc1`, for which the composite z-score is -0.108 in [1]; 0.294 in [6]; 0.0102 in [7]; -0.0784 in the test with Torsin-1A (Homo sapiens) [8]; 0.837 with Torsin-1A (Homo sapiens) [9]; 1.66 in test [10]. Further, the composite z-score in [12] turned out to be 0.0771. Moreover, the z-score was -4.09 (inactive) in test [2]; -0.67 (inactive) in [3]; 1.04 (inactive) in test [4]; -1.35 (inactive) in [5]; 0.315 (inactive) in [11]; 4.25 (inactive) in test [13]. Moreover, the z-score in test [14] was 1.36 (inactive); in test [15], 1.67 (inactive); in test [16], 1.09 (inactive); in test [17], 0.412; in test [18] it was -0.327 (inactive); in test [19], 0.252 (inactive). Besides, the z-score in [20] was -1.66.
Consider `Cc1ccccc1C(O)C1C=CC2C(=O)N(c3ccccc3)C(=O)C2N1Nc1ccc([N+](=O)[O-])cc1` (stereo not given), for which the composite z-score was -0.0078 in test [1]; 1.77 in [6]; 0.3 in test [7]; 0.992 with Torsin-1A (Homo sapiens) [8]; 0.593 in the test with Torsin-1A (Homo sapiens) [9]; 0.176 in [10]. The composite z-score in test [12] worked out at 0.186. The z-score in test [2] was -0.52 (inactive); in test [3], -0.35 (inactive); in test [4], 0.78 (inactive); in [5], 0.598 (inactive); in test [11] it was -0.467 (inactive); in test [13] it was 26.5 (active). Further, the z-score in test [14] is 11.2 (active); in test [15], 2.6 (inactive); in test [16], 1.52 (inactive); in test [17], -0.483; in test [18] it was -1.29 (inactive); in [19], -3.58 (inactive). For the same molecule, the z-score in test [20] was -1.83.
For `CCc1cccc(NC(=O)O[C@H]2[C@H](OC(=O)Nc3ccccc3)[C@H](OC(=O)Nc3ccccc3)[C@@H](OC)O[C@@H]2CO)c1`, the composite z-score in test [1] is 0.428; in test [6] it was 1.03; in [7] it was 0.212; with Torsin-1A (Homo sapiens) [8], -0.417; with Torsin-1A (Homo sapiens) [9] it was 0.778; in test [10], 0.0653. In test [12], the composite z-score was found to be 0.253. Moreover, the z-score in [2] is -6.02 (inactive); in [3], -0.0223 (inactive); in test [4], 1.03 (inactive); in test [5], -1.2 (inactive); in [11], -1.42 (inactive); in test [13] it was 10.1 (active). The z-score in test [14] is 3.34 (inactive); in test [15] it was -1.53 (inactive); in [16] it was 1.92 (inactive); in [17], 0.213; in [18], -1.12 (inactive); in [19], -0.593 (inactive). In [20], the z-score was -1.3.
For the molecule `COc1ccc(C#Cc2ccc3c(c2)[C@]2(C(=O)N3)[C@H](C(=O)Nc3nc4ccccc4s3)[C@H]3C(=O)O[C@H](c4ccccc4)[C@H](c4ccccc4)N3[C@@H]2c2ccccc2OCCO)cc1`, the composite z-score in test [1] worked out at 0.189; in test [6], 0.689; in test [7] it was 0.0569; with Torsin-1A (Homo sapiens) [8], 0.076; with Torsin-1A (Homo sapiens) [9], 0.0705; in test [10] it was 0.912. Besides, in [12], the composite z-score was -0.118. The z-score was -4.68 (inactive) in test [2]; -0.939 (inactive) in test [3]; -0.788 (inactive) in test [4]; -0.369 (inactive) in test [5]; 2.86 (inactive) in [11]; 2.32 (inactive) in test [13]. Also, the z-score in test [14] is 2.07 (inactive); in test [15], -0.279 (inactive); in test [16], -0.442 (inactive); in test [17], 0.81; in test [18], 1.91 (inactive); in [19], -0.0532 (inactive). In test [20], this molecule showed a z-score of 0.268.
